Source: the supplement of paper PMC6555819

system: PPARg:RXRa 30nM:10nM, anti-RXR (NR concentration 30 nM, RXRa partner concentration 10 nM); assay: PBM binding z-score (relative to random genomic background probes); higher = stronger binding; sequences stand for … in GC…GCGATTGACAGCGTAGAATGAAGG
Procedure, shortened: (§1)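 On custom Agilent 4×180K arrays, double-stranded probes with 34-nt variable regions carried direct-repeat seeds, single-nucleotide variants, half-site ablations or random human genomic background. Ligand-free nuclear receptor dimers were applied for 1 h, and binding was read with antibodies against each partner (one per run). Binding z-scores come from regression-normalized fluorescence, with the random background probes as reference.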

Sequence	PBM binding z-score
CGTCCAAGGTCATTGGAGGTCAGTGAAGACAGAT	2.48
CCTTACGGGTCACTGACAGGTTATAGCGTTTGGA	1.5
TAGCCTAGGTCATTCAGGGGCAAGTATAGAAAGC	0.449
AGAATGAGGTTACCAAAGTTCAGGGAAACGCTTG	1.65
ATATGTAGGTTATCTGGGGTCATTCAGACTAGGC	3.28
GATATAGGGTCAGCTAGAGGCCAGAGTATGGAAA	1.25
CCTTACGGGTCACGAGGTTGTAGCACGACGAGCG	3.32
ATCGAAAGGTCGTGAGGTAAGTATACAGAAAGGC	1.57
CCTAGCAGGCCAATCTAGGTCACTCAAGGCTTGA	0.115
ACTTACGGGTCTACGAGGTTATAGCACGCGTATA	0.256
CAAACTAGGTCACAAAAGGTCAAAGTCGAATGAC	6.97
CCTACTGGGCCATTCAGAGGTCAATGATCATATG	0.908
CGTCCAAGGTCAATGCTAGATCAGTGAAAGCATT	1.52
ATCGAAAGGTCGACCAGGTGAGTATACACCGTTT	1.16
AGAATGGGGTTACCAAAGATCAGGGAAACGCTTG	1.72
CCTACGGGGCCACGAAAGGTCATTGATTCAGTGA	1.18
CGTCAAACTTCAACTAAGGTAACGTAAAGCACGC	0.351
CCTACTGGGCCACGAAAGGCCATTGATTCAGTGA	-0.199
GGAACGAGGGCATTCGAGTTCATAGCATGGCGAT	-0.096
TCGCCTAGGTCATGGGCCAGTATACCACGCGAAC	1.9

Sequence	PBM binding z-score
AGAATGAGGTTACCAAAGGTCAGGGAAACGCTTG	3.27
TAGCCTAGGTCATTCAGGGGCCACTATAGAAAGC	0.439
AATACAGGGTCATCGTAGGTCAGAGTACGCACAG	3.55
CAAACTAGGTCACAGTGGTCAAAGTCCGTGCGTA	5.52
CCTACTGGGTCACGAAAGGTCATTGATTCAGTGA	5.23
TCTTGTAGATCAATAGAAGTTAAGAAAGTGCGCT	3.04
TACCCTAGGTCATTGGGCCAGTATAGTACGCATC	1.23
AGAATGAGGTTAAACGTAGATCAGGGAAGAAAGT	1.87
CCGAGTTGGTCAAGGTCACACACGCTATAGGTAC	0.931
CCTACTGGACCAAGGTCATTGATCAGTCAAAGCA	0.593
CCTAGTTGGTCAAGGTCACATACGCTATAGGTAC	1.17
ATCTCTAGGTTAAGATAGTTCAGTGAATGCAAAT	0.609
AGAATGAGGTTAAGTTCAGGGAAACAGAATACAT	1.62
TAGCCTAGTTCATGCGGGCCAGTATAGTGTCGGC	-0.651
TAGCCTAGGTCATGGGCCAGTGTACCACGCGAAC	1.39
ATATGTAGGTTAACTGGGGTCATTCAGACTAGGC	4.49
CCTTACGGGTCAAGGTTATAGCCCGGGTGGTACG	1.37
CGTCCAAGGTCATATGAGGTCAGTGAAGACAGAT	2.34
TAGCCTAGGTCGTTCAGGGGCCAGTATAGAAAGC	-0.575
TAGCCTAGGTCATGCGGGCCAATATAGTGTCGGC	0.146

system: PPARg:RXRa 90nM:30nM, anti-RXR (NR concentration 90 nM, RXRa partner concentration 30 nM); assay: as above
Procedure, shortened: as §1

Sequence	PBM binding z-score
CGTCCAAGGTCATTGGAGGTCAGTGAAGACAGAT	4.57
CCTTACGGGTCACTGACAGGTTATAGCGTTTGGA	2.78
TAGCCTAGGTCATTCAGGGGCAAGTATAGAAAGC	1.87
AGAATGAGGTTACCAAAGTTCAGGGAAACGCTTG	3.24
ATATGTAGGTTATCTGGGGTCATTCAGACTAGGC	5.32
GATATAGGGTCAGCTAGAGGCCAGAGTATGGAAA	2.44
CCTTACGGGTCACGAGGTTGTAGCACGACGAGCG	5.08
ATCGAAAGGTCGTGAGGTAAGTATACAGAAAGGC	3.06
CCTAGCAGGCCAATCTAGGTCACTCAAGGCTTGA	1.49
ACTTACGGGTCTACGAGGTTATAGCACGCGTATA	0.0516
CAAACTAGGTCACAAAAGGTCAAAGTCGAATGAC	8.43
CCTACTGGGCCATTCAGAGGTCAATGATCATATG	2.2
CGTCCAAGGTCAATGCTAGATCAGTGAAAGCATT	2.91
ATCGAAAGGTCGACCAGGTGAGTATACACCGTTT	2.44
AGAATGGGGTTACCAAAGATCAGGGAAACGCTTG	3.47
CCTACGGGGCCACGAAAGGTCATTGATTCAGTGA	2.46
CGTCAAACTTCAACTAAGGTAACGTAAAGCACGC	0.111
CCTACTGGGCCACGAAAGGCCATTGATTCAGTGA	0.589
GGAACGAGGGCATTCGAGTTCATAGCATGGCGAT	0.725
TCGCCTAGGTCATGGGCCAGTATACCACGCGAAC	2.9

Sequence	PBM binding z-score
AGAATGAGGTTACCAAAGGTCAGGGAAACGCTTG	4.99
TAGCCTAGGTCATTCAGGGGCCACTATAGAAAGC	2.09
AATACAGGGTCATCGTAGGTCAGAGTACGCACAG	5.23
CAAACTAGGTCACAGTGGTCAAAGTCCGTGCGTA	7.04
CCTACTGGGTCACGAAAGGTCATTGATTCAGTGA	6.95
TCTTGTAGATCAATAGAAGTTAAGAAAGTGCGCT	2.6
TACCCTAGGTCATTGGGCCAGTATAGTACGCATC	2.96
AGAATGAGGTTAAACGTAGATCAGGGAAGAAAGT	3.12
CCGAGTTGGTCAAGGTCACACACGCTATAGGTAC	2.65
CCTACTGGACCAAGGTCATTGATCAGTCAAAGCA	1.95
CCTAGTTGGTCAAGGTCACATACGCTATAGGTAC	2.91
ATCTCTAGGTTAAGATAGTTCAGTGAATGCAAAT	1.15
AGAATGAGGTTAAGTTCAGGGAAACAGAATACAT	3.51
TAGCCTAGTTCATGCGGGCCAGTATAGTGTCGGC	-0.319
TAGCCTAGGTCATGGGCCAGTGTACCACGCGAAC	2.66
ATATGTAGGTTAACTGGGGTCATTCAGACTAGGC	6.42
CCTTACGGGTCAAGGTTATAGCCCGGGTGGTACG	3.74
CGTCCAAGGTCATATGAGGTCAGTGAAGACAGAT	4.36
TAGCCTAGGTCGTTCAGGGGCCAGTATAGAAAGC	-0.218
TAGCCTAGGTCATGCGGGCCAATATAGTGTCGGC	1.26
